Active and inactive are the calls of the source.
Tests used:
[1] = test system: PRMT1 (protein arginine N-methyltransferase 1); experiment: PRMT1 binders on small-molecule microarrays, primary screen, biochemical, small-molecule microarray, 635 nm fluorescence (AID 1088); conditions: small-molecule microarray binding, higher = more signal;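 note: binding of Prmt1 protein to compounds spotted on small-molecule microarray slides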
[2] = yeast growth modulation, basal conditions, primary screen, YJM789 clinical isolate, OD600, 24 h (AID 1089);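 note: growth of clinical yeast isolate S. cerevisiae YJM 789 seeded 1000 cells per well; test concentration not given here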; conditions: S. cerevisiae YJM789 growth, higher = more signal, called active from +8 up or from −8 down
[3] = fission yeast growth modulation, primary screen, strain 972, OD600, 24 h, no modulator (AID 1090);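 note: basal condition with compound alone and no growth modifier present; test concentration not given here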; conditions: S. pombe 972 growth, higher = more signal, called active from +8 up or from −8 down
[4] = S. cerevisiae growth modulation with rapamycin, primary screen, strain BY4716, OD600, 96 h (AID 1091); conditions: higher = more signal, called active from +8 up or from −8 down; note: test concentration not given here
[5] = molecular target: Torsin-1A-interacting protein 2 (Homo sapiens) (UniProt Q8NFQ8); experiment: LULL1 binders on small-molecule microarray, primary screen, cell lysate, human LULL1 lysate, 635/667 nm fluorescence (AID 1092); conditions: hLULL1 lysate binding, 635 nm fluorescence, higher = more signal;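 note: probe is lysate of COS7 cells overexpressing human LULL1; score merges per-feature 667 nm fluorescence with signal-to-noise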
Torsin-1A-interacting protein 2 (Homo sapiens), sequence (Q8NFQ8 whole entry, looked up): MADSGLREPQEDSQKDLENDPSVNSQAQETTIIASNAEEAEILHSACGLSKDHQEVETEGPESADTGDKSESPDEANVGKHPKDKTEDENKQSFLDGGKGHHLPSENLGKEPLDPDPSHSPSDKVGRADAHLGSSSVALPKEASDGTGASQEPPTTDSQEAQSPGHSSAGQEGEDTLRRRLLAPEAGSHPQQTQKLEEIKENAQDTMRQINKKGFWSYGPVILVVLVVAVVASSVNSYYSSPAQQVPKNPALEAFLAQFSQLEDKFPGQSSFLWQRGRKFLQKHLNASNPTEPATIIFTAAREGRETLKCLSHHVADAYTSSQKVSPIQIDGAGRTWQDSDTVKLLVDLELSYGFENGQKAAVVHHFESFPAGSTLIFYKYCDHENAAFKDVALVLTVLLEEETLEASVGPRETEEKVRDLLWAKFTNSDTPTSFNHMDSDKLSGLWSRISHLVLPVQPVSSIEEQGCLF

[6] = E. coli growth modulation, two-sided OD650, primary screen, E. coli filamentation project, strain DRC41, 24 h (AID 1093); conditions: OD650, 24 h, higher = more signal, called active from +8 up or from −8 down;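 note: MC1000 strain lacking acrAB efflux and sulA so SOS filamentation is blocked; test concentration not given here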
[7] = small-molecule microarray binders of probe aLefty2, primary screen, biochemical, biotinylated probe, 635/667 nm fluorescence (AID 1094); conditions: higher = more signal;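 note: score merges spot fluorescence near 667 nm with spot signal-to-noise ratio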
[8] = test system: Noggin (protein binding on small-molecule microarray); experiment: Noggin binders on small-molecule microarray, primary screen, biochemical, 635/667 nm fluorescence (AID 1095); conditions: 635 nm fluorescence, higher = more signal;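 note: score merges 667 nm feature fluorescence with signal to noise over triplicate slides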
[9] = molecular target: Neurogenic locus notch homolog protein 3 (Homo sapiens) (UniProt Q9UM47); experiment: NOTCH3 binders on small-molecule microarray, primary screen, biochemical, 635/667 nm fluorescence (AID 1096); conditions: NOTCH3 binding, 635 nm fluorescence, higher = more signal
Neurogenic locus notch homolog protein 3 (Homo sapiens), sequence (Q9UM47 whole entry, looked up): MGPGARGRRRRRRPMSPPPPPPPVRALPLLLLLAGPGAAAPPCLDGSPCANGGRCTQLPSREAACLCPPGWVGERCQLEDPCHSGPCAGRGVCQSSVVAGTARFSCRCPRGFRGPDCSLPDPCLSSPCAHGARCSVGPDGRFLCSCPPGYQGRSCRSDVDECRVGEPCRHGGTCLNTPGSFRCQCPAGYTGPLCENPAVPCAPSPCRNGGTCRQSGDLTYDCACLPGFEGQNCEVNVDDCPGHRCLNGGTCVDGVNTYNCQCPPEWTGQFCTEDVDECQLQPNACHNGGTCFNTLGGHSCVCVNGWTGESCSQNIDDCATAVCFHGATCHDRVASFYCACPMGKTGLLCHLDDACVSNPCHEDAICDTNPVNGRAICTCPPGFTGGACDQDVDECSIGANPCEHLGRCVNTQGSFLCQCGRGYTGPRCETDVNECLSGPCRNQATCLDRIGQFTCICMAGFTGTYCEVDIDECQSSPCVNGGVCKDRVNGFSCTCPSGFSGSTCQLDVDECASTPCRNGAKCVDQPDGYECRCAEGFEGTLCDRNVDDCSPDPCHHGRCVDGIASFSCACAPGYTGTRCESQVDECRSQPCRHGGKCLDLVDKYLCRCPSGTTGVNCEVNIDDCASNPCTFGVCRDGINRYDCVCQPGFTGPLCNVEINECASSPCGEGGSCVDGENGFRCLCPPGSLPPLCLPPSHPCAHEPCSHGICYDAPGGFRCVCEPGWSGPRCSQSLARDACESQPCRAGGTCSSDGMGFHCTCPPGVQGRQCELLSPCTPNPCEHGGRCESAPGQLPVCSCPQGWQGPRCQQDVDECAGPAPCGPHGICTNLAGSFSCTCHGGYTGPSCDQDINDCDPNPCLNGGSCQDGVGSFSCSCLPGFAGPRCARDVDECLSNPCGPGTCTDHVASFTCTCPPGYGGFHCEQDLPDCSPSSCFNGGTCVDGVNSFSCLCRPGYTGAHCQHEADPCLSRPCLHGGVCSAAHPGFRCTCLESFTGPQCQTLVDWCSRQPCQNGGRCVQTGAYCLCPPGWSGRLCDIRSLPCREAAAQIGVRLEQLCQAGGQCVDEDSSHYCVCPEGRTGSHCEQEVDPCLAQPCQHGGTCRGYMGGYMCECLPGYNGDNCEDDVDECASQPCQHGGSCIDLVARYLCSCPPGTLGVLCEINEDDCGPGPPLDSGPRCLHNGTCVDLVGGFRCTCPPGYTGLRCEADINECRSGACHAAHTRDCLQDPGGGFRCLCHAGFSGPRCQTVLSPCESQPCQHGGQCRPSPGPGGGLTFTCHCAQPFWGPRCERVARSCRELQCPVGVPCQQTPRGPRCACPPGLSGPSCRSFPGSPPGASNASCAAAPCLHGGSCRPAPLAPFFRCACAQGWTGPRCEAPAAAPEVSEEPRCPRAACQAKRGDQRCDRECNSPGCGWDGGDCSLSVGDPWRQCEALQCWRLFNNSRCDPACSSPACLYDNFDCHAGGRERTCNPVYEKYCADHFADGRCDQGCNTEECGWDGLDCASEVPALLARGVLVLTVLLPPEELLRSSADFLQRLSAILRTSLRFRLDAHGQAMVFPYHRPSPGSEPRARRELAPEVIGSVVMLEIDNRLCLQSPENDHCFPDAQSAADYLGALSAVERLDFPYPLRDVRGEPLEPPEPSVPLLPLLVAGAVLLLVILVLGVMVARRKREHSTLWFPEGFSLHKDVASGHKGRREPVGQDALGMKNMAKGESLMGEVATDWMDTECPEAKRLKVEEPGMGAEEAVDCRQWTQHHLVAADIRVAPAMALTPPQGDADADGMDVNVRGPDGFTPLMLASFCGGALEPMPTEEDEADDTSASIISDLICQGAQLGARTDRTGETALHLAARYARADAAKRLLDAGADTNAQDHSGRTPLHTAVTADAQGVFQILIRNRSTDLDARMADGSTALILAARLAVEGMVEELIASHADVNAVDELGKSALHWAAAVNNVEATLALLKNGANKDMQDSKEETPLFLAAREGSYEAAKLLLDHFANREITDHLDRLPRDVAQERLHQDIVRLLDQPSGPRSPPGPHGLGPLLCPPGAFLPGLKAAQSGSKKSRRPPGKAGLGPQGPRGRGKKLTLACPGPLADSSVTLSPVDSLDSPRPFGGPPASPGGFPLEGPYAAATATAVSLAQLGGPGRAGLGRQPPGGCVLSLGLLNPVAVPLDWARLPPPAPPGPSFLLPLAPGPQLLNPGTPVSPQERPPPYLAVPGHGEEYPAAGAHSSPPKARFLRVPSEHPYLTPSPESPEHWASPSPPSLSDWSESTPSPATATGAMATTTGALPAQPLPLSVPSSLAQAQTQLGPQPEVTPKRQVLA

[10] = small-molecule microarray binders of probe aEGFR, primary screen, biochemical, biotinylated probe, 635/667 nm fluorescence (AID 1097); conditions: higher = more signal;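 note: probe is a biotinylated anti-EGFR antibody binding compounds printed on slides; score combines fluorescence near 667 nm and signal to noise of each spot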
[11] = test system: Plasmodium falciparum Sir2 (PF13_0152, Sir2A); experiment: pfSir2 binders on small-molecule microarrays, primary screen, biochemical, small-molecule microarray, 635 nm fluorescence (AID 1098); conditions: small-molecule microarray binding, fluorescence 635 nm; higher = more signal;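 note: score merges spot fluorescence intensity with its signal-to-noise ratio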
[12] = small-molecule microarray binders of probe aDKK1, primary screen, biochemical, biotinylated probe, 635/667 nm fluorescence (AID 1099); conditions: higher = more signal;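 note: score merges 667nm spot fluorescence with signal to noise across triplicate slides; reference of the scale not given here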
[13] = small-molecule microarray binders of probe aCHRDL2, primary screen, biochemical, biotinylated probe, 635/667 nm fluorescence (AID 1100); conditions: higher = more signal
[14] = splicing luciferase reporter signal modulators, primary screen, spliceosome inhibition project, cell-based, HEK293, splice +/- reporter (AID 1101); conditions: luminescence, 24 h, higher = more signal, called active from +8 up or from −8 down;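 note: HEK293 cells carrying a splicing-competent luciferase reporter gene; test concentration not given here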
[15] = molecular target: Fibroblast growth factor 10 (Homo sapiens) (UniProt O15520); experiment: FGF10 binders on small-molecule microarrays, primary screen, biochemical, small-molecule microarray, 635 nm fluorescence (AID 1102); conditions: FGF10 binding, fluorescence 635 nm, higher = more signal
Fibroblast growth factor 10 (Homo sapiens), sequence (O15520 whole entry, looked up): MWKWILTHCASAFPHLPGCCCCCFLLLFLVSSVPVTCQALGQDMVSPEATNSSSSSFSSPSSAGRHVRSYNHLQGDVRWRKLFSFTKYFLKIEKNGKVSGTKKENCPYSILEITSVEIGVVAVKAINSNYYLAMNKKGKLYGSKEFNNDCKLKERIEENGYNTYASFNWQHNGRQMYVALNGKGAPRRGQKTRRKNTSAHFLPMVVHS

[16] = test system: glycogen synthase kinase-3 (GSK3A per assay name; protocol says GSK3B); experiment: GSK3 binders on small-molecule microarrays, primary screen, biochemical, small-molecule microarray, 635 nm fluorescence, GSK3A (AID 1103); conditions: small-molecule microarray binding, fluorescence 635 nm; higher = more signal; note: the record names both GSK3A and GSK3B
[17] = molecular target: Epidermal growth factor receptor (Homo sapiens) (UniProt P00533); experiment: EGFR binders on small-molecule microarrays, primary screen, biochemical, small-molecule microarray, 635 nm fluorescence (AID 1104); conditions: EGFR binding, higher = more signal;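 note: score merges 667 nm emission intensity with spot signal to noise over triplicate slides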
Epidermal growth factor receptor (Homo sapiens), sequence (P00533 whole entry, looked up): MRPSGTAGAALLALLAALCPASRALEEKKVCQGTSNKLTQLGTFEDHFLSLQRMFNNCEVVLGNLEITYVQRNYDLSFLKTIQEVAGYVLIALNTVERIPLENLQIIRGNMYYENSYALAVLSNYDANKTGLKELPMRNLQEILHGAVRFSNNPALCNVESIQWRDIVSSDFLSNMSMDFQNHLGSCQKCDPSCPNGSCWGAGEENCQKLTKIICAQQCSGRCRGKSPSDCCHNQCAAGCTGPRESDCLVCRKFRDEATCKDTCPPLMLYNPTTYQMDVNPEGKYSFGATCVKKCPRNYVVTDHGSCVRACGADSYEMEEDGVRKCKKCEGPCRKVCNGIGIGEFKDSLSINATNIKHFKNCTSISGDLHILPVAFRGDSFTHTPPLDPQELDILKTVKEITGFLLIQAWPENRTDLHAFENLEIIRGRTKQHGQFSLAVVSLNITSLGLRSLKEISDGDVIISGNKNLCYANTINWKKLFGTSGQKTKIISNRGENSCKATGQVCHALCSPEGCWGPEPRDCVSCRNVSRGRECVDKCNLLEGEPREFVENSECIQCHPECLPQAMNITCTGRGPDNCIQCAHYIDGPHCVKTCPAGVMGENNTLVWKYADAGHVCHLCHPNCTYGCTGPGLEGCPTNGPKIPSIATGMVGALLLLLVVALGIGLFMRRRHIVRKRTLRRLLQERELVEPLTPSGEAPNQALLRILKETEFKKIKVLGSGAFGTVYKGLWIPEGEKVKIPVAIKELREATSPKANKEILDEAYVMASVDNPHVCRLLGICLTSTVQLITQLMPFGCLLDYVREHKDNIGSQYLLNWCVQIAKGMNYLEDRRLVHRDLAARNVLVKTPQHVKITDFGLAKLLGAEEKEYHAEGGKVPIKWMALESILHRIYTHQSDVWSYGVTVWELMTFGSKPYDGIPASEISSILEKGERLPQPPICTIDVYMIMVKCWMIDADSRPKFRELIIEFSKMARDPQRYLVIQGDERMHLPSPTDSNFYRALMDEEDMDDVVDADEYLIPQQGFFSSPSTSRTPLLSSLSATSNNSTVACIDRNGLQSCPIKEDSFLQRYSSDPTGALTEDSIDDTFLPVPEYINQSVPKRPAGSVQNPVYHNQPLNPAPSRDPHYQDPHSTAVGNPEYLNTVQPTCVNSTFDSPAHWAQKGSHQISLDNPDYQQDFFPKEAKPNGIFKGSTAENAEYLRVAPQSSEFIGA

[18] = molecular target: Follistatin-related protein 3 (Homo sapiens) (UniProt O95633); experiment: FSTL3 binders on small-molecule microarrays, primary screen, biochemical, small-molecule microarray, 635 nm fluorescence (AID 1105); conditions: FSTL3 binding, higher = more signal;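 note: score merges emission near 667 nm and signal to noise per printed spot across three slides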
Follistatin-related protein 3 (Homo sapiens), sequence (O95633 whole entry, looked up): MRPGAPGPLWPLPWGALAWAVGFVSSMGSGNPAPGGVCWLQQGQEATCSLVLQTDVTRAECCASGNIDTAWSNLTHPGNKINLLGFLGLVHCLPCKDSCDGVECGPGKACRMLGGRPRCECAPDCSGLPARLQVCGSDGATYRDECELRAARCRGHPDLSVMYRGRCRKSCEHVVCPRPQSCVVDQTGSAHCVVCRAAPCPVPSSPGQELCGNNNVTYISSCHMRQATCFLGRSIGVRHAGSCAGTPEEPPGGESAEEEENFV

[19] = molecular target: Dickkopf-related protein 1 (Homo sapiens) (UniProt O94907); experiment: DKK1 binders on small-molecule microarrays, primary screen, biochemical, small-molecule microarray, 635 nm fluorescence scan (AID 1106); conditions: DKK1 binding, higher = more signal;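 note: score merges emission near 667 nm with signal to noise over three replicate slides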
Dickkopf-related protein 1 (Homo sapiens), sequence (O94907 whole entry, looked up): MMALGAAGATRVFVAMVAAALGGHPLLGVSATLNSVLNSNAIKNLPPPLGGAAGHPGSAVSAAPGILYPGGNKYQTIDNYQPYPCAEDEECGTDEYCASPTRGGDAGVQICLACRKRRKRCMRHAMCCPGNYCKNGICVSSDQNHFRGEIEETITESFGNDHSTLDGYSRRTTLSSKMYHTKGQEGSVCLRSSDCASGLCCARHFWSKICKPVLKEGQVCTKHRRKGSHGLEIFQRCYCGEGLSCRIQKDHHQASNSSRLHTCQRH

[20] = test system: Inhibin beta A chain (activin A); experiment: INHBA (activin A) binders on microarrays, primary screen, biochemical, small-molecule microarray, 635 nm fluorescence scan (AID 1107); conditions: small-molecule microarray binding, higher = more signal;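 note: mouse activin A protein probed at 4.33 µg/mL on printed slides; score merges bound-protein fluorescence near 667 nm with spot signal-to-noise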

Row | SMILES | composite z-score [1] | z-score [2] | z-score [3] | z-score [4] | composite z-score [5] | z-score [6] | composite z-score [7] | composite z-score [8] | composite z-score [9] | composite z-score [10] | composite z-score [11] | composite z-score [12] | composite z-score [13] | z-score [14] | composite z-score [15] | composite z-score [16] | composite z-score [17] | composite z-score [18] | composite z-score [19] | composite z-score [20]
1 | C=CCNC(=O)[C@H]1[C@@H]2C(=O)O[C@@H](c3ccccc3)[C@@H](c3ccccc3)N2[C@@H](c2ccccc2OCCO)[C@]12C(=O)N(C(=O)OCCOC)c1ccc(C#Cc3ccc(OC)cc3)cc12 | 1.55 | 2.2 (inactive) | 0.823 (inactive) | 6.52 (inactive) | 2.94 | 0.769 (inactive) | -0.0998 | 0.173 | 0.647 | -0.092 | 0.801 | 0.256 | 0.581 | 0.522 (inactive) | 0.654 | 1.06 | 0.301 | 0.0527 | -0.163 | 0.032
2 | CC1CC/C=C\[C@H]2OC34C=CCN(c5ccc(Cl)cc5)C(=O)[C@H]3N(CCCCCCO)C(=O)[C@]4(C)C2C(=O)O1 (stereo not given in full) | -0.106 | -0.0412 (inactive) | -0.884 (inactive) | 0.187 (inactive) | 0.995 | 0.206 (inactive) | -0.233 | -0.914 | -0.277 | -0.314 | 0.597 | -0.13 | 0.747 | 0.104 (inactive) | -0.533 | -0.594 | -0.726 | -0.931 | -1.43 | 0.0845
3 | CC(C)NC(=O)[C@@]1(C)c2ccccc2C(=O)N(Cc2ccccc2)[C@H]1c1ccc(CO)cc1 | 1.53 | -1.46 (inactive) | 0.138 (inactive) | -0.932 (inactive) | 3.22 | 1.11 (inactive) | -0.13 | -0.644 | -0.554 | -0.0035 | 1.7 | -0.152 | 0.424 | -0.44 (inactive) | -1.2 | -0.0543 | -0.921 | -0.394 | -0.0744 | -1.14
4 | CCCc1cc2c(n1CCc1ccc(Cl)cc1)C(C)C1CN(C(=O)c3ccccc3)C(C)(C(=O)OC)C21 (stereo not given) | 0.396 | 0.318 (inactive) | -0.29 (inactive) | 1.03 (inactive) | 3.31 | -2.17 (inactive) | 0.342 | -1.01 | 1.04 | 0.131 | 0.462 | 1.64 | 1.59 | 3.17 (inactive) | 0.464 | -0.014 | -0.403 | 0.252 | -1.92 | 1.24
5 | C=CCOC(=O)[C@H]1[C@@H]2C(=O)O[C@@H](c3ccccc3)[C@@H](c3ccccc3)N2[C@@H](c2ccc(OCCOC(=O)[C@H]3C[C@H]4C(=O)N[C@@H](CC(C)C)C(=O)N4[C@H]3c3ccc(O)cc3)cc2)[C@]12C(=O)Nc1ccccc12 | 1.53 | 2.24 (inactive) | 1.47 (inactive) | 3.92 (inactive) | 2.42 | 0.0375 (inactive) | -0.084 | 0.993 | 1.08 | 0.11 | 1.58 | 0.0955 | 0.202 | 0.119 (inactive) | 1.47 | 1.34 | 1.41 | 1.4 | 1.54 | 0.509
6 | CCOC(=O)c1cn(C[C@H](Cc2ccccc2)NC(=O)N[C@H](CO)CCc2oc(C(C)=O)c(C(=O)OC)c2C(=O)OC)nn1 | 1.54 | 0.511 (inactive) | -0.342 (inactive) | 0.018 (inactive) | 1.36 | -0.616 (inactive) | -0.0615 | 1.15 | 1.08 | 0.272 | 0.559 | 0.0549 | -0.398 | -1.1 (inactive) | 1.37 | 1.28 | 0.956 | 1.49 | 1.1 | -0.0083
7 | COCCCNC(=O)[C@@]1(Sc2ccc(C)cc2)CC(=O)N(Cc2ccccc2C(F)(F)F)[C@@H]1c1ccc(CO)cc1I | 0.242 | -0.394 (inactive) | -1.05 (inactive) | 0.461 (inactive) | 1.08 | 0.217 (inactive) | 0.0245 | -2.51 | -1.4 | -0.203 | 0.284 | 0.583 | 1.07 | -0.411 (inactive) | -1.02 | -0.981 | -1.44 | -1.73 | -0.831 | 1.02
8 | O=C1O[C@@H](c2ccccc2)[C@@H](c2ccccc2)N2[C@@H](c3ccc(OCCO)cc3)[C@]3(C(=O)Nc4ccc(C#CC5(O)CCCCCC5)cc43)[C@@H](C(=O)O)[C@H]12 | 1.35 | 2.79 (inactive) | -0.256 (inactive) | 0.757 (inactive) | 2.64 | 2.21 (inactive) | -0.166 | 0.674 | 0.743 | -0.0828 | 1.46 | 0.623 | 0.457 | -0.702 (inactive) | 0.372 | 0.995 | 0.146 | 0.401 | -0.0236 | 0.2
9 | COC(=O)[C@@]1(Cc2ccccc2)[C@H]2c3cc(C(=O)N(C)C)n(Cc4ccc(C(F)(F)F)nc4)c3C[C@H]2CN1C(=O)c1ccccc1 | 0.644 | 1.06 (inactive) | 1.28 (inactive) | 1.67 (inactive) | 3.69 | -0.755 (inactive) | 0.348 | -0.498 | 1.03 | 0.228 | 1.52 | 1.17 | 1.24 | -1.16 (inactive) | 1.08 | 1.12 | -0.405 | 0.885 | -0.547 | 0.822
10 | C=CCOC(=O)[C@@H]1[C@H]2C(=O)O[C@H](c3ccccc3)[C@H](c3ccccc3)N2[C@H](c2ccc(OCCOC(=O)[C@H]3C[C@H]4C(=O)N[C@@H](CCCCN(C)C)C(=O)N4[C@H]3c3ccc(O)cc3)cc2)[C@@]12C(=O)Nc1ccc(I)cc12 | 1.53 | 1.16 (inactive) | -2.52 (inactive) | 1.35 (inactive) | 2.68 | -1.27 (inactive) | -0.0686 | 1.93 | 1.1 | -0.0487 | 1.52 | 0.0904 | -0.13 | 0.676 (inactive) | 0.88 | 1.33 | 0.989 | 1.42 | 1.15 | 0.291

Source: PubChem BioAssay
